Inconclusive results are not listed. Active and inactive are the calls of the source. Calls follow the shape of the dose curve; as a rule, active = well fitted curve in the direction sought with a large enough effect; inconclusive = small, poorly fitted or top-dose-only effect, or another doubt; inactive = no such curve, though single readings can be large; an effect the other way counts as inactive or inconclusive.

This note sets out measurements from PubChem BioAssay (NCATS).

The target in assay [1] is Cytochrome P450 3A4 (Homo sapiens) (UniProt P08684). Kind of assay: qHTS Assay for Activators of Cytochrome P450 3A4 (AID 885). Also: nearly all actives have a fitted effect of over 65% in size. The method in brief: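 Quantitative HTS format: compounds preincubated with 20nM human CYP3A4 and Luciferin-PPXE substrate at KM, reaction started by NADPH regeneration, stopped after 60 min, luciferase luminescence read 20 min later.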
For orientation: qHTS replaces the single test concentration by a dilution series.

The nature of assay [2]: Confirmation and Secondary Assay for Modulators of Hemoglobin Beta Chain Splicing at IVS2 654 locus (AID 910).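 Also: HeLa cells stably carrying EGFP split by mutant beta-globin IVS2-654 intron.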 The method in brief: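 HeLa cells stably expressing EGFP interrupted by β-globin IVS2-654 intron, seeded overnight in Opti-MEM/2% FCS, then treated 2 days at 37 °C. Restored splicing read as total peak GFP intensity per well by laser scanning cytometry (488 nm excitation, 500–520 nm emission); 500 nM antisense PNA as control.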

Assay [3] can be described thus: Confirmation and Secondary Assay for Modulators of Hemoglobin Beta Chain Splicing at IVS2 705 locus (AID 930).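 Also: HeLa cells stably expressing the EGFP-705 splicing reporter; GFP fluorescence per well restored by corrected splicing of the IVS2-705 intron in EGFP; series mostly up to about 46 µM.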 A digest of the protocol: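 Per-well GFP, captured at 1 x 8 µm resolution with 488 nm excitation, served as the read-out for HeLa EGFP-705 cells incubated 2 days with test compound versus DMSO.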
A short description of assay [4]: Confirmatory screen NINDS Rhodamine qHTS for Zika virus inhibitors (AID 1347161). Also: potency is read from the fitted curve at half-maximal effect; nearly all actives have a fitted effect of over 60% in size. A digest of the protocol: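 Enzyme (25 nM, linked NS2B-NS3) was preincubated 15 min with compound in 10 mM Tris-HCl pH 8.0, 0.01% Tween 20. Rhodamine110 substrate (1.5 microM) was then added and fluorescence read at start and after 15 min.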
Assay [5] deals with Zika virus NS2B-NS3 protease (linked). Kind of assay: 384 well plate NINDS AMC confirmatory qHTS for Zika virus inhibitors (AID 1347163). Also: potency is read from the fitted curve at half-maximal effect; nearly all actives have a fitted effect of over 50% in size. The method in brief:
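Linked protease 5/30/60 nM final; cpds up to 1 mM final, ~15 min preinc. Substrate Ac-VKTGKR-AMC 30 microM final. RT, dark, 25 min; FI ex 355/em 460; normalized to no-enzyme/no-inhibitor ctrls.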

Assay [6] relates to Zika virus NS2B-NS3 protease (linked construct). Kind of assay: 384 well plate NINDS Rhodamine confirmatory qHTS for Zika virus inhibitors (AID 1347164).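 Also: fluorescence from protease cleavage of Ac-LKRR-rhodamine 110 substrate; potency is read from the fitted curve at half-maximal effect; nearly all actives have a fitted effect of over 65% in size.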 The method in brief:
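Enzyme (final 5/30/60 nM) + cpd (DMSO), ~15 min; add Ac-LKRR-Rd 10 microM final; 25 min RT, dark; FI ex 485/em 538; normalized to no-enzyme, no-inhibitor ctrls; aprotinin intraplate ctrl.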

The test system is the same in assay [7]. Kind of assay: Primary screen NINDS Rhodamine qHTS for Zika virus inhibitors (AID 1347160). Also: nearly all actives have a fitted effect of over 55% in size. Also: potency is read from the fitted curve at half-maximal effect. A digest of the protocol:
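Percent inhibition, normalized to uninhibited and enzyme-free controls, is fitted to a 4-parameter Hill equation. Fluorescence change comes from a 15-min cleavage of 1.5 microM bis-peptide Rhodamine110 substrate by 25 nM linked NS2B-NS3 at room temperature.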

A short description of assay [8]: Panc-1005 Cancer Cell Toxicity qHTS against the NCATS CANVASS Library (AID 1347349). Also: series mostly up to about 38 µM; nearly all actives have a fitted effect of over 60% in size. The method in brief:
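Viability was assessed by adding CellTiter-Glo reagent to treated cultures and reading luminescence after 15min at room temperature. Treatment lasted 72 h at 37 degrees C/5% CO2, using an 11-point series on 1000 cells/well.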

The nature of assay [9]: A2780 Cisplatin Sensitive Ovarian Cancer Cell Toxicity qHTS against the NCATS CANVASS Library (AID 1347353). Also: nearly all actives have a fitted effect of over 60% in size. Also: potency is read from the fitted curve at half-maximal effect. The method in brief:
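Seventy-two-hour exposure of cisplatin-sensitive A2780 ovarian cells to an 11-concentration qHTS series; cytotoxicity is inferred from loss of ATPLite luminescence. Bortezomib titration served as positive control.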

Assay [10] in a line: HEK-293 Cancer Cell Toxicity qHTS against the NCATS CANVASS Library (AID 1347355). Also: nearly all actives have a fitted effect of over 65% in size. Also: potency is read from the fitted curve at half-maximal effect. As to outcome: series mostly up to about 46 µM. The method in brief: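 qHTS cytotoxicity: compounds tested in 11 concentrations on 1000 seeded cells per well over 72 h; bortezomib served as control; signal from CellTiter-Glo luminescence.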
Assay [11] can be described thus: qHTS for Hypoxia signaling pathway (HIF-1) antagonists against the NCATS CANVASS Library (AID 1347374). Also: nearly all actives have a fitted effect of over 60% in size. Also: potency is read from the fitted curve at half-maximal effect. The method in brief:
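HRE-bla ME-180 cells (2,000/well, 0.5% dialyzed FBS) were pre-incubated 5 h, then given an 11-point compound series plus CoCl2 (60 uM solution as added) for 17 h at 37C. CCF4 β-lactamase read (ex 405, em 460/530 nm) after 2 h at RT.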

A short description of assay [12]: DH5-alpha competent E. coli microbial cell viability qHTS against the NCATS CANVASS Library (AID 1347377). The conditions noted are these: outcome: dose series up to 46.1 µM unless noted. The method in brief:
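Cell viability of competent DH5-alpha E. coli is scored from ATP content by luminescence. Cells sit overnight at 37C with compound across an 11-point concentration series.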

Assay [13] in a line: SDT Cancer Cell Toxicity qHTS against the NCATS CANVASS Library (AID 1347365). Also: nearly all actives have a fitted effect of over 60% in size. Also: potency is read from the fitted curve at half-maximal effect. The method in brief:
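Dispense 500 SDT cells per well; pin-transfer compounds; incubate 72 hr at 37C, 5% CO2, 95% RH; add CellTiterGlo and read luminescence.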

The nature of assay [14]: qHTS for Activators of p53 Stress Response Pathway screened against the NCATS CANVASS Library (AID 1347388). The method in brief:
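p53RE-bla HCT-116 cells (4000/well) were pre-incubated for 5 h, then treated with compound (11 points) for 16 h at 37C. After 2 h with CCF4, the 460/530 nm ratio gave reporter activation; CellTiter-Glo measured viability.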

The nature of assay [15]: Vero-766 cells viability qHTS against the NCATS CANVASS Library: Counterscreen for Zika virus inhibition assay (AID 1347394). Also: nearly all actives have a fitted effect of over 60% in size. Also: potency is read from the fitted curve at half-maximal effect. A digest of the protocol: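 Vero 766, no virus; 1000 cells/well; o/n attach; cpd 11-pt; 72 h, 37C, 5% CO2; CTG luminescence; cell-free media wells = 100% inhibition.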

Sequence of Cytochrome P450 3A4 (Homo sapiens) (P08684 whole entry, looked up): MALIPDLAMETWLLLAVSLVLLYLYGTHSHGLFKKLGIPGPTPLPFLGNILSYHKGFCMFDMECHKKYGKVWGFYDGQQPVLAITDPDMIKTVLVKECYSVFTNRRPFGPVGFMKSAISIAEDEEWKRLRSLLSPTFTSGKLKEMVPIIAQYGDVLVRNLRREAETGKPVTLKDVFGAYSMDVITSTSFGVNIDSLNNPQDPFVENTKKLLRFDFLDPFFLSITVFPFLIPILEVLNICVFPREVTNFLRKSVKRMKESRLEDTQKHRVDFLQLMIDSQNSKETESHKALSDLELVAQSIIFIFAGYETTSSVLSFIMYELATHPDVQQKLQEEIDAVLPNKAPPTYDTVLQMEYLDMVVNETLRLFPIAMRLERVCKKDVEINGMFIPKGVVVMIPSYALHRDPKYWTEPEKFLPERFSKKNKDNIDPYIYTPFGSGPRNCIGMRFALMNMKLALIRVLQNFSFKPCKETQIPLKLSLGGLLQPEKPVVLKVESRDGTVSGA

For `CC(C)=CCc1c2c(c3occ(-c4ccc(O)c(O)c4)c(=O)c3c1O)C=CC(C)(C)O2`, the Potency entry in assay [1] is “inactive”. Also, the result in [2] and in assay [3] was inactive. Further, the values for the Potency in assay [4], in [5] and in [6] were 12.4 µM (active), 7.08 µM (active) and 7.94 µM (active), respectively.
Regarding `C=C[C@](Cl)(CBr)CCC=C(C)C`, the Potency entry in [7], in [8], in [10] and in [11] was “inactive” each time. Besides, the Potency in assay [9] was 20.9 µM (active). Besides, the outcome in assay [12] was inactive.
On to `Oc1ccc(C2Oc3cc(O)c4c(c3[C@@H]2c2cc(O)cc(O)c2)[C@H]2C(c3ccc(O)cc3)c3c(O)cc5c(c3[C@H]2C4c2ccc(O)cc2)[C@H](c2cc(O)cc(O)c2)C(c2ccc(O)cc2)O5)cc1` (stereo partly specified), for which the Potency was 15.6 µM (active) in assay [7] and 4.18 µM (active) in [9]. The Potency entry in [10] is “inactive”. For the same compound, in assay [12], the call was inactive.
`CC(C)=CCC/C(C)=C/Cc1cc([C@@H]2CC(=O)c3c(cc(O)c(CC=C(C)C)c3O)O2)ccc1O`: the Potency in assay [7] was 6.97 µM (active). The Potency entry in assay [9], in [13], in assay [14] and in [15] was “inactive” in each case. Moreover, the compound was called inactive in [12].
In the case of `COc1cc(/C=C/C(=O)OC[C@@H](Cc2ccc(O)c(OC)c2)[C@@H](COC(=O)/C=C/c2ccc(O)c(OC)c2)Cc2ccc(O)c(OC)c2)ccc1O`, the Potency was 31.1 µM (active) in assay [7], 11.8 µM (active) in assay [10], 7.47 µM (active) in assay [11] and 7.41 µM (active) in [15].
`C=C1CCC2C(C)(C(=O)O)CCC(CC/C(C)=C/C(=O)NC(CCC(N)=O)C(=O)O)[C@@]2(C)C1` (stereo partly specified): the Potency result in assay [8], in [9], in assay [10], in assay [13], in assay [11] and in assay [14] was “inactive” throughout. Besides, the outcome in assay [12] was inactive.
Turning to `COc1cc([C@@H]2c3cc4c(cc3C[C@@]3(O[C@@H]5O[C@H](CO)[C@@H](O)[C@H](O)[C@H]5O)COC(=O)[C@H]23)OCO4)cc(OC)c1OC`, the Potency in assay [7] is 44 µM (active); in assay [10] it was 0.0469 µM (active); in assay [13], 0.0418 µM (active). Besides, the Potency result in assay [11] and in [14] was “inactive” in each case.
Turning to `C/C1=C/[C@@H](C)[C@H](O)[C@@H](O)/C=C/CC/C=C/C(=O)O[C@@H]1[C@H](C)C(=O)/C=C/CC1CC(=O)NC(=O)C1`, the Potency result in [7] and in [14] was “inactive” each time. Besides, the Potency was 13.2 µM (active) in assay [9], 18.7 µM (active) in [13] and 16.7 µM (active) in assay [11]. In addition, in assay [12], the compound was called inactive.
Turning to `O=C1OC(CCO)c2cccc(O)c21` (stereo unspecified), the Potency entry in [8], in assay [9], in assay [10], in [11], in assay [14] and in assay [15] was “inactive” in each case. Moreover, in assay [12], the compound was called inactive.
